According to PubChem BioAssay (NCATS):
Records with an inconclusive call do not appear. A call without a number means that no potency is given here. Active and inactive are the calls of the source. Calls come from the whole dose curve; as a rule, active = well fitted inhibition curve with a large enough effect; inconclusive = small, poorly fitted or top-dose-only effect; inactive = flat fitted curve, though single readings scatter.

Tests used:
Experiment in all cases: qHTS profiling for inhibitors of Plasmodium falciparum proliferation (AID 504749); note: nearly all actives have a fitted effect of over 60% in size
Details in all cases: P. falciparum in erythrocytes, SYBR Green DNA, 72 h; series mostly up to 28.7 µM
CP268 = tested on: CP268
In short: (§1)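 Infected RBCs, 0.3% parasitemia/2.5% Hct final; cpd 72 h, 37 C, 5% CO2; lysis buffer with saponin/triton/SYBR Green I, o/n RT dark; FI 485/535; norm. to artemisinin (0.29 uM) and DMSO.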

CP269 = tested on: CP269
In short: as §1

CP286 = tested on: CP286
In short: as §1

CP291 = tested on: CP291
In short: as §1

CP297 = tested on: CP297
In short: as §1

CP305 = tested on: CP305
In short: as §1

CP325 = tested on: CP325
In short: as §1

CP329 = tested on: CP329
In short: as §1

CP315 = tested on: CP315
In short: as §1

CP266 = tested on: CP266
In short: as §1
Potency is the fitted concentration of half-maximal effect.

Row | Compound | Potency (CP268) | Potency (CP269) | Potency (CP286) | Potency (CP291) | Potency (CP297) | Potency (CP305) | Potency (CP325) | Potency (CP329) | Potency (CP315) | outcome (CP266)
1 | CC(=O)[O][Hg][c]1ccccc1 | 4.78 µM (active) | 4.78 µM (active) | 3.55 µM (active) | 4.26 µM (active) | 13.5 µM (active) | 4.26 µM (active) | 6.01 µM (active) | – | – | –
2 | CCCCCCCCCCCCCCCC[N+](C)(C)C | 13.5 µM (active) | – | 5.01 µM (active) | 13.5 µM (active) | 13.5 µM (active) | – | 12 µM (active) | 10.7 µM (active) | – | –
3 | COC(C)(C)CCCC(C)C/C=C/C(C)=C/C(=O)OC(C)C (stereo not drawn) | – | – | – | – | – | – | – | – | inactive | –
4 | C[C@]12CCC(=O)C(O)=C1CC[C@@H]1[C@H]3CCC(=O)[C@@]3(C)CC[C@@H]12 | inactive | inactive | inactive | inactive | inactive | inactive | inactive | inactive | inactive | inactive
5 | Cc1cc(O)ccc1Cl | inactive | inactive | inactive | inactive | inactive | inactive | inactive | inactive | inactive | inactive
6 | O=[N+]([O-])c1ccc([As](=O)(O)O)cc1 | 13.5 µM (active) | 6.01 µM (active) | 7.94 µM (active) | 8.49 µM (active) | 10.7 µM (active) | 7.57 µM (active) | 9.53 µM (active) | 12 µM (active) | 12 µM (active) | –
7 | NC(=O)CN1CC(O)CC1=O (stereo not drawn) | inactive | inactive | inactive | inactive | inactive | inactive | inactive | inactive | inactive | inactive
8 | CN1C2CCC1CC(OC(=O)c1cc(Cl)cc(Cl)c1)C2 (stereo not drawn) | inactive | inactive | inactive | inactive | – | inactive | inactive | inactive | inactive | inactive
9 | C=CCN1CC[C@]23CCCCC2[C@H]1Cc1ccc(O)cc13 (stereo partly drawn) | inactive | inactive | inactive | inactive | inactive | inactive | inactive | inactive | inactive | inactive
10 | CCCCCCCCCC(CC)c1ccc(S(=O)(=O)O)cc1 (stereo not drawn) | inactive | inactive | inactive | inactive | inactive | inactive | inactive | inactive | inactive | –
11 | C#CC1(O)CCC2C3CCC4=CC(=O)CCC4(C)C3CCC21C (stereo not drawn) | inactive | inactive | inactive | inactive | inactive | inactive | inactive | inactive | inactive | inactive
12 | CN[C@@H]1C[C@@H](c2ccc(Cl)c(Cl)c2)c2ccccc21 | – | – | 12.6 µM (active) | – | inactive | – | inactive | inactive | inactive | –
13 | CC(C)NC(C)Cc1ccc(I)cc1 (stereo not drawn) | – | inactive | inactive | inactive | – | inactive | inactive | inactive | inactive | inactive
14 | O=C(O)C(Cl)Cl | inactive | inactive | inactive | inactive | inactive | inactive | inactive | inactive | inactive | inactive
15 | CC[N+]1(CCOC(=O)C(O)(c2ccccc2)c2ccccc2)CCCCC1 | inactive | inactive | inactive | inactive | inactive | inactive | inactive | inactive | inactive | inactive
16 | CN(C)[C@@H]1C(=O)C(C(N)=O)=C(O)[C@@]2(O)C(=O)C3=C(O)c4c(O)cccc4[C@@](C)(O)[C@H]3[C@H](O)[C@@H]12 | inactive | inactive | – | inactive | – | inactive | inactive | inactive | inactive | inactive
17 | C1CCC(NC2CCCCC2)CC1 | inactive | inactive | inactive | inactive | inactive | inactive | inactive | inactive | inactive | inactive
18 | O=C(O)COc1ccccc1 | inactive | inactive | inactive | inactive | inactive | inactive | inactive | inactive | inactive | inactive
19 | c1ccc(C2(c3ccccc3)CC2C2=NCCN2)cc1 (stereo not drawn) | inactive | inactive | – | inactive | inactive | inactive | inactive | inactive | inactive | –
20 | Cc1ccc(Cl)c(O)c1 | inactive | inactive | inactive | inactive | inactive | inactive | inactive | inactive | inactive | inactive
21 | COC(=O)c1cncn1C(C)c1ccccc1 (stereo not drawn) | inactive | inactive | – | inactive | inactive | inactive | inactive | inactive | inactive | inactive
22 | CCCN1CCC[C@H](c2cccc(O)c2)C1 | inactive | inactive | inactive | inactive | – | inactive | inactive | inactive | inactive | inactive
23 | CC(=O)OCC1=C(C(=O)O)N2C(=O)[C@@H](N)[C@@H]2SC1 | inactive | inactive | inactive | inactive | inactive | inactive | inactive | inactive | inactive | inactive
24 | CCCCc1ccc(C(=O)O)nc1 | inactive | inactive | inactive | inactive | inactive | inactive | inactive | inactive | inactive | inactive
25 | NC1=NC(=O)N2CC12 (stereo not drawn) | – | – | – | – | inactive | – | inactive | inactive | inactive | inactive
26 | COC(=O)[C@@H](N)CCCN=C(N)N[N+](=O)[O-] | inactive | inactive | inactive | inactive | inactive | inactive | inactive | inactive | inactive | inactive
